In the library only some 2.9% were active in any assay of this set; here they are far more common.
PAFAH1B3 FP inh – PAFAH1B3 enzyme inhibitors, primary screen, biochemical, fluorescence polarization, human; inhibition, % at 3.39 µM; recombinant PAFAH1B3, FP-rhodamine probe; 340,000 tested, 0.28% active;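 active means inhibition above the screen-wide average of all tested compounds plus 3 SD, cut at about 25% in these data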;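 further: 0% = enzyme with DMSO only and 100% = wells lacking PAFAH1B3 protein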
Target sequence (Q15102 whole entry, looked up): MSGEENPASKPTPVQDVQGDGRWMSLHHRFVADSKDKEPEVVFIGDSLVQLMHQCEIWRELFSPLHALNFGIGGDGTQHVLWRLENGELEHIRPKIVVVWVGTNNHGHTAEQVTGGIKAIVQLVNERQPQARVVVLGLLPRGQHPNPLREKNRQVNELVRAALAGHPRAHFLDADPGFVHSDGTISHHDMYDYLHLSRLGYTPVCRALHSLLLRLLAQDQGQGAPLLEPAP
PAFAH2 FP inh – PAFAH2 enzyme inhibitors, primary screen, biochemical, fluorescence polarization, human; Platelet-activating factor acetylhydrolase 2, cytoplasmic (Homo sapiens), Q99487; recombinant PAFAH2, FP-rhodamine activity probe; inhibition, % at 3.39 µM; 340,000 tested, 0.99% active;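 active means inhibition above the mean over all tested compounds plus 3 SD, cut at about 30% in these data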;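 further: inhibitors block probe labeling of enzyme so polarization drops; 0% = enzyme with DMSO and 100% = wells lacking PAFAH2 protein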
ZTA DNA inh – blocks Epstein-Barr virus ZTA, an EBNA-1 counter-screen | inhibition, % at 11 µM | 320,000 tested, 0.15% active | P03206 | ZTA-DNA binding, fluorescence polarization; in the data active means inhibition above about 33%
EBNA-1 inhibitor – EBNA-1 DNA-binding inhibitors, primary screen, biochemical, fluorescence polarization; 300,000 tested, 0.34% active; inhibition, % at 14.8 µM; in the data active means inhibition above about 28%
PAFAH1B2 FP inh – PAFAH1B2 enzyme inhibitors, primary screen, biochemical, fluorescence polarization, human | AID 492953, 2010 | inhibition, % at 3.39 µM | Platelet-activating factor acetylhydrolase IB subunit alpha2 (Homo sapiens), P68402 | 340,000 tested, 1.2% active | recombinant PAFAH1B2, FP-rhodamine activity probe;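 active means inhibition above the mean of all tested compounds plus 3 SD, cut at about 24% in these data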;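 further: 0% = enzyme with DMSO and 100% = wells lacking PAFAH1B2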
Target sequence (P68402 whole entry, looked up): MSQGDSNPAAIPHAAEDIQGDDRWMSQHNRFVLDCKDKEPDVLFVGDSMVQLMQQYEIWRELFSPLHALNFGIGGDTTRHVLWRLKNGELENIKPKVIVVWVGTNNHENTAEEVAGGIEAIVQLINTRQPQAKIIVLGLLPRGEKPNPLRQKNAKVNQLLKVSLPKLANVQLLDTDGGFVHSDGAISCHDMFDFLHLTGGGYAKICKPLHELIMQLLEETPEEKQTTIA
pPAFAH FP inh – pPAFAH enzyme inhibitors, primary screen, biochemical, fluorescence polarization, human. recombinant pPAFAH, FP-rhodamine probe fluorescence polarization. 330,000 tested, 1.5% active. Platelet-activating factor acetylhydrolase (Homo sapiens), Q13093. inhibition, % at 3.39 µM;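 active means inhibition above the mean inhibition across the screen plus 3 SD, cut at about 25% in these data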;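 further: inhibitors block binding of the rhodamine activity-based probe so polarization drops; 0% = enzyme with DMSO and 100% = wells lacking pPAFAH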
PAFAH2 FP conf – PAFAH2 enzyme inhibitors, confirmation, biochemical, fluorescence polarization, human | 2,300 tested, 65% active | shares compounds with PAFAH2 FP inh | inhibition, % at 3.39 µM | recombinant PAFAH2, FP-rhodamine activity probe;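 active means mean inhibition over three repeats above a set limit taken from the earlier primary screen, cut at about 30% in these data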;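 further: inhibitor blocks binding of rhodamine activity probe so polarization falls; 0% = enzyme with DMSO and 100% = wells lacking PAFAH2 protein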
* marks the source's active call; other numbers are inactive results.

`O=C(CNCCc1ccc(F)cc1)Nc1cc(F)ccc1F` gave PAFAH1B3 FP inh 10.9, PAFAH2 FP inh 2.1, ZTA DNA inh -8.0, EBNA-1 inhibitor -1.7, PAFAH1B2 FP inh 7.0 and pPAFAH FP inh 3.0.
`Cc1ccc(NS(=O)(=O)c2ccc(Cl)c(NC(=S)NC(=O)C3CCCCC3)c2)cc1Cl` gave PAFAH1B3 FP inh -51.3, PAFAH2 FP inh -51.2, ZTA DNA inh -3.0, EBNA-1 inhibitor -15.3, PAFAH1B2 FP inh -25.6 and pPAFAH FP inh -23.7.
Screening NC(=O)Cn1cnc2nc3n(c2c1=O)CCC3 returned PAFAH1B3 FP inh 1.3, PAFAH2 FP inh 0.5, ZTA DNA inh -24.2, EBNA-1 inhibitor -11.4, PAFAH1B2 FP inh 0.6 and pPAFAH FP inh -4.2.
For C=CCNC(=O)c1onc(CSc2ccccc2C)c1C(=O)O the results were PAFAH1B3 FP inh 2.3, PAFAH2 FP inh 35.8*, ZTA DNA inh 7.6, EBNA-1 inhibitor -1.2, PAFAH1B2 FP inh 1.7, pPAFAH FP inh 2.3 and PAFAH2 FP conf 25.7.
Cc1ccc(NC(=O)COC(=O)c2ccc(CN3CCCC3=O)cc2)c(Cl)c1 was read as PAFAH1B3 FP inh -0.1, PAFAH2 FP inh 69.1*, ZTA DNA inh 1.2, PAFAH1B2 FP inh 2.6, pPAFAH FP inh 10.4 and PAFAH2 FP conf 71.2*.
`COc1ccc(C(=O)O/N=C(/c2ccccc2)c2ccncc2)cc1OC` gave PAFAH1B3 FP inh 6.0, PAFAH2 FP inh 73.8*, ZTA DNA inh 8.1, EBNA-1 inhibitor 11.7, PAFAH1B2 FP inh 13.8, pPAFAH FP inh 1.6 and PAFAH2 FP conf 80.0*.
CC1(C)C(=O)Nc2ccccc2N1C(=O)COC(=O)COc1ccc(C#N)cc1 was read as PAFAH1B3 FP inh -7.0, PAFAH2 FP inh 3.7, ZTA DNA inh 7.9, EBNA-1 inhibitor 4.9, PAFAH1B2 FP inh 5.4 and pPAFAH FP inh 0.9.
For C=CCOC(=O)c1cc(-c2ccc(/C=C3\C(=O)NC(=O)C(C#N)=C3C)o2)ccc1Cl the results were PAFAH1B3 FP inh 11.4, PAFAH2 FP inh 42.4*, PAFAH1B2 FP inh 12.3 and PAFAH2 FP conf 19.4.
For CC(C)(C)c1ccc(NC(=O)COC(=O)c2ccc(CN3CCCC3=O)cc2)cc1 the results were PAFAH1B3 FP inh 6.3, PAFAH2 FP inh 60.8*, ZTA DNA inh 7.2, PAFAH1B2 FP inh -0.4, pPAFAH FP inh 13.4 and PAFAH2 FP conf 50.5*.
Screening COc1cc(/C=C/C(=O)OCC(=O)NCc2cccs2)ccc1OC(F)F returned PAFAH1B3 FP inh 3.3, PAFAH2 FP inh 32.9*, ZTA DNA inh 6.8, EBNA-1 inhibitor -8.3, PAFAH1B2 FP inh -1.0, pPAFAH FP inh 5.8 and PAFAH2 FP conf 51.0*.
`COc1ccc(Cl)cc1NC(=S)NC1CCCC1` gave PAFAH1B3 FP inh 8.8, PAFAH2 FP inh -10.5, ZTA DNA inh -15.8, EBNA-1 inhibitor -12.4, PAFAH1B2 FP inh -2.5 and pPAFAH FP inh 3.1.
Screening CCOc1ccc(N(CC(=O)Nc2nccs2)S(=O)(=O)c2c(C)[nH]c(=O)[nH]c2=O)cc1 returned PAFAH1B3 FP inh -5.0, PAFAH2 FP inh 3.7, ZTA DNA inh -17.8, EBNA-1 inhibitor -6.7, PAFAH1B2 FP inh 2.6 and pPAFAH FP inh 3.6.
For Cc1cc(C)cc(NC(=O)COC(=O)c2ccc(CN3CCCC3=O)cc2)c1 the results were PAFAH1B3 FP inh -1.9, PAFAH2 FP inh 86.1*, ZTA DNA inh -12.4, PAFAH1B2 FP inh 4.7, pPAFAH FP inh 14.0 and PAFAH2 FP conf 85.2*.
O=C(COC(=O)C1=COCCO1)Nc1ccc(Oc2ccccc2)cc1 was read as PAFAH1B3 FP inh -0.5, PAFAH2 FP inh 82.5*, ZTA DNA inh -37.9, EBNA-1 inhibitor -2.2, PAFAH1B2 FP inh -3.9, pPAFAH FP inh 5.9 and PAFAH2 FP conf 77.2*.
Screening COC(=O)c1ccccc1S(=O)(=O)NNC(=O)Nc1ccccc1 returned PAFAH1B3 FP inh -2.0, PAFAH2 FP inh 34.4*, ZTA DNA inh -0.5, EBNA-1 inhibitor -2.1, PAFAH1B2 FP inh -0.6, pPAFAH FP inh 1.4 and PAFAH2 FP conf 17.8.
`CCN(CCNS(=O)(=O)c1ccc2c(c1)oc(=O)n2C)c1ccccc1` gave PAFAH1B3 FP inh 7.2, PAFAH2 FP inh -5.0, ZTA DNA inh -12.1, EBNA-1 inhibitor -1.0, PAFAH1B2 FP inh 11.7 and pPAFAH FP inh -0.6.
